Paper PMC7862700, “An all-to-all approach to the identification of sequence-specific readers for epigenetic DNA modifications on cytosine”

Key:
Assay in all cases: DAPPL (digital affinity profiling via proximity ligation, sequencing); 10 mM Tris-HCl pH 7.5, 50 mM NaCl, 1 mM DTT, 4% glycerol, room temperature, 30 min; GST-TFs on glutathione beads, 16-mer random dsDNA library, 0.1% formaldehyde crosslink after washing; high values mean tight binding
FEV = target: T1, FEV (Homo sapiens, UniProt Q99581 1-238); details: protein: recombinant; tags: N-terminal GST; dsDNA, one strand shown
T1 sequence: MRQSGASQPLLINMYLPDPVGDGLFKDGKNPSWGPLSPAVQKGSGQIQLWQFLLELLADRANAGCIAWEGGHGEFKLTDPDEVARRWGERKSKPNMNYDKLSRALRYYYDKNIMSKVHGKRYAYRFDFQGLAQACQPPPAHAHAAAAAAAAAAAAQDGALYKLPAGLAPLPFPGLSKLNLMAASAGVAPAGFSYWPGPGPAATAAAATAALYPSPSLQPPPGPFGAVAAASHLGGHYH
How it was run: (§1)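 Binding signal is each hexamer's read frequency for a factor divided by its frequency in the tag-only sample. The factors were GST-fused human transcription factors from yeast, captured on glutathione beads, DNA-barcoded and pooled with that sample. Pools were incubated with 200 nmole of a random double-stranded 16-mer DNA library in Tris/NaCl/DTT/glycerol buffer at room temperature for 30 min, then washed, crosslinked with 0.1% formaldehyde, proximity-ligated with BsaI/T4 ligase (1 h, 37 °C), PCR-amplified and sequenced on an Illumina NextSeq500.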

ETV5 = ETV5 (Homo sapiens, UniProt P41161 1-510); details: protein: recombinant; tags: N-terminal GST; dsDNA, one strand shown
How it was run: as §1

HSF1 = HSF1 (Homo sapiens, UniProt Q00613 1-529); details: protein: recombinant; tags: N-terminal GST; chain copies: 3; dsDNA, one strand shown
How it was run: as §1

ELF4 = ELF4 (Homo sapiens, UniProt Q99607 1-663); details: protein: recombinant; tags: N-terminal GST; dsDNA, one strand shown
How it was run: as §1

ELK4 = target: T2, ELK4 (Homo sapiens, UniProt P28324-2 1-405); details: protein: recombinant; tags: N-terminal GST; dsDNA, one strand shown
T2 sequence: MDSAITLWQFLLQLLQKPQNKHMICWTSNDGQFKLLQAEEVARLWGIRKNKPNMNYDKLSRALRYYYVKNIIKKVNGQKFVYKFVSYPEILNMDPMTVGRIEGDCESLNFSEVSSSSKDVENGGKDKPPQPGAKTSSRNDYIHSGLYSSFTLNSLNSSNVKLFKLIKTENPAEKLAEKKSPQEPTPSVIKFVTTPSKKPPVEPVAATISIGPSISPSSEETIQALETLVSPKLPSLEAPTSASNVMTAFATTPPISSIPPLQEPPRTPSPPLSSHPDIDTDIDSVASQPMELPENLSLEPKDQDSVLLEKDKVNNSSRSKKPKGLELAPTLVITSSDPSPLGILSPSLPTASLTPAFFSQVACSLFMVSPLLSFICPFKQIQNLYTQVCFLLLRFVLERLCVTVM
How it was run: as §1

ETV2 = target: T3, ETV2 (Homo sapiens, UniProt O00321 1-342); details: protein: recombinant; tags: N-terminal GST; dsDNA, one strand shown
T3 sequence: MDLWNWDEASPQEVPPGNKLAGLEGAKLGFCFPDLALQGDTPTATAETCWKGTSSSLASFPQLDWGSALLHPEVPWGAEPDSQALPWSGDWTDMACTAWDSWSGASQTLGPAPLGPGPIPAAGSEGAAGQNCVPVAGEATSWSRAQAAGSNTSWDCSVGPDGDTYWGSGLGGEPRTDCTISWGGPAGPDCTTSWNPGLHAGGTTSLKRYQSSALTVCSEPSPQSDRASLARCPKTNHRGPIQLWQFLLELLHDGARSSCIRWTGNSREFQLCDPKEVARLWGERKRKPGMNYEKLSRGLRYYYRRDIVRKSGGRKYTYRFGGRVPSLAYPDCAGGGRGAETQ
How it was run: as §1

ELF3 = target: T4, ELF3 (Homo sapiens, UniProt P78545 1-371); details: protein: recombinant; tags: N-terminal GST; dsDNA, one strand shown
T4 sequence: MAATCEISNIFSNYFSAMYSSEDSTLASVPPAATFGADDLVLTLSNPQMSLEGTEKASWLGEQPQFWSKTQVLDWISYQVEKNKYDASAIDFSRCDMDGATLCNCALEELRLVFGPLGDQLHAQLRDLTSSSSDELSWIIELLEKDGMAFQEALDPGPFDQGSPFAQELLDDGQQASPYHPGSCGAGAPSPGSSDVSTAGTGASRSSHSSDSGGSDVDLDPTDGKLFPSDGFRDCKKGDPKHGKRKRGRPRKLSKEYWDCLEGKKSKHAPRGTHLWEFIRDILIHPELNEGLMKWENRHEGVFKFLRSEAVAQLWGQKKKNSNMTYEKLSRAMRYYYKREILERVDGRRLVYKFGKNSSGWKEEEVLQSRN
How it was run: as §1

CRX = CRX (Homo sapiens, UniProt O43186 1-299); details: protein: recombinant; tags: N-terminal GST; dsDNA, one strand shown
How it was run: as §1

ETV1 = ETV1 (Homo sapiens, UniProt P50549 1-477); details: protein: recombinant; tags: N-terminal GST; dsDNA, one strand shown
How it was run: as §1

ERF = target: T5, ERF (Homo sapiens, UniProt P50548 1-548); details: protein: recombinant; tags: N-terminal GST; dsDNA, one strand shown
T5 sequence: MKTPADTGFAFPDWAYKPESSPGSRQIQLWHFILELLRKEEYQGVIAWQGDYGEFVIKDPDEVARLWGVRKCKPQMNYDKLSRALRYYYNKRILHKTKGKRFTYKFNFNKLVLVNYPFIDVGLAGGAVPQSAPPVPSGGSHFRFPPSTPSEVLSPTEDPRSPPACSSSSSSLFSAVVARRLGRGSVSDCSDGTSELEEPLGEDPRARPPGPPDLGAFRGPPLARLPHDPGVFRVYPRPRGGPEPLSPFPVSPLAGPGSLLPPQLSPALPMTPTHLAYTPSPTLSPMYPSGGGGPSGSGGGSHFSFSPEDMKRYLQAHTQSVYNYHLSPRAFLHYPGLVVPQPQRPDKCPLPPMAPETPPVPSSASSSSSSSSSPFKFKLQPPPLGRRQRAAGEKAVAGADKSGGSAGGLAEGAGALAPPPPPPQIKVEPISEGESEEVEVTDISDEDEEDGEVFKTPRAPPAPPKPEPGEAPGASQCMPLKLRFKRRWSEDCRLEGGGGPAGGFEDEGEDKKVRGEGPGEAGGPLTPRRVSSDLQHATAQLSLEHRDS
How it was run: as §1

ETV3L = target: T6, ETV3L (Homo sapiens, UniProt Q6ZN32 1-361); details: protein: recombinant; tags: N-terminal GST; dsDNA, one strand shown
T6 sequence: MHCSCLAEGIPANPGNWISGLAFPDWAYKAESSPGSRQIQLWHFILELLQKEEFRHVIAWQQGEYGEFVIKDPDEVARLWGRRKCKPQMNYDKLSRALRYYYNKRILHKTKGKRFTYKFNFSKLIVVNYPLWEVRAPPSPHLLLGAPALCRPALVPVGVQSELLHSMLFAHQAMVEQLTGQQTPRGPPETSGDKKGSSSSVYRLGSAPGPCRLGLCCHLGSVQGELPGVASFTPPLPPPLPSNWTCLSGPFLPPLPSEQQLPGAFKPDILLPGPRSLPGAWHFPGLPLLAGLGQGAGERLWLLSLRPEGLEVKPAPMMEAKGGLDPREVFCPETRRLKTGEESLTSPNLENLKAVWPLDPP
How it was run: as §1

ETS2 = target: T7, ETS2 (Homo sapiens, UniProt P15036 1-469); details: protein: recombinant; tags: N-terminal GST; dsDNA, one strand shown
T7 sequence: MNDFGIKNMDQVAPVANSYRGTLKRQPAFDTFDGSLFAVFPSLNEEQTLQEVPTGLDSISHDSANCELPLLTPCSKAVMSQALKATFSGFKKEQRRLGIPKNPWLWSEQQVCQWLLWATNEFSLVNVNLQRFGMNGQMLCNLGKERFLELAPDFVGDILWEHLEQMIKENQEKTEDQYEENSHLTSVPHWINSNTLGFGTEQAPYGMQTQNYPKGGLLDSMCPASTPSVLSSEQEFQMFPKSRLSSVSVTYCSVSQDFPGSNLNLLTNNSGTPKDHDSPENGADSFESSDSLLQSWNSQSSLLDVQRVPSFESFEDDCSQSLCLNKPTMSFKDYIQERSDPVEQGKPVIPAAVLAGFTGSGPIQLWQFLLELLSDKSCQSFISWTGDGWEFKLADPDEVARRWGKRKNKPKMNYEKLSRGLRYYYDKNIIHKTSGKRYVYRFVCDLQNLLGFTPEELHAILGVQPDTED
How it was run: as §1

SPDEF = target: T8, SPDEF (Homo sapiens, UniProt O95238 1-335); details: protein: recombinant; tags: N-terminal GST; dsDNA, one strand shown
T8 sequence: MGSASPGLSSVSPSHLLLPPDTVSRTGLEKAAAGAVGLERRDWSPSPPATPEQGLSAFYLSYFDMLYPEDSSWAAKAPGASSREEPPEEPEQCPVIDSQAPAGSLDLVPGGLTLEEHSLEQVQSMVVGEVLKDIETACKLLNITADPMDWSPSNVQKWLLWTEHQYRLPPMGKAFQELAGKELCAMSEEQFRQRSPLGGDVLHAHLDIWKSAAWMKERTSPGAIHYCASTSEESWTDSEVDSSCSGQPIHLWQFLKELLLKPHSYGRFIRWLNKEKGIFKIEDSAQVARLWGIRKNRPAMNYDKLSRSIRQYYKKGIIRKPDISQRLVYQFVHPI
How it was run: as §1

ETV7 = target: T9, ETV7 (Homo sapiens, UniProt Q9Y603 1-341); details: protein: recombinant; tags: N-terminal GST; dsDNA, one strand shown
T9 sequence: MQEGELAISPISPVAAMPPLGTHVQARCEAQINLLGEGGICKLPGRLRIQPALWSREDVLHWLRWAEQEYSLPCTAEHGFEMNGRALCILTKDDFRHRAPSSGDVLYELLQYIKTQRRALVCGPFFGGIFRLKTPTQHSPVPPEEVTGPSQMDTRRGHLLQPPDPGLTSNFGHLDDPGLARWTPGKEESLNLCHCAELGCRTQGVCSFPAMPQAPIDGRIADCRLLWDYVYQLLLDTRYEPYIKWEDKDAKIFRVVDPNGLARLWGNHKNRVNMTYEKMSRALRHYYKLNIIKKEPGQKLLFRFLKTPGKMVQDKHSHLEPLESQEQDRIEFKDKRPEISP
How it was run: as §1

ETV3 = target: T10, ETV3 (Homo sapiens, UniProt P41162-2 1-143); details: protein: recombinant; tags: N-terminal GST; dsDNA, one strand shown
T10 sequence: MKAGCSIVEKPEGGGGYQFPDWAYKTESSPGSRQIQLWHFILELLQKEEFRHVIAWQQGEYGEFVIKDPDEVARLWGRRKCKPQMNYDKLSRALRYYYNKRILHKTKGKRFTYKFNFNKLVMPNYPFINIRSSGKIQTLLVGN
How it was run: as §1

ETV6 = ETV6 (Homo sapiens, UniProt P41212 1-452); details: protein: recombinant; tags: N-terminal GST; dsDNA, one strand shown
How it was run: as §1

ELF5 = target: T11, ELF5 (Homo sapiens, UniProt Q9UKW6-2 1-255); details: protein: recombinant; tags: N-terminal GST; dsDNA, one strand shown
T11 sequence: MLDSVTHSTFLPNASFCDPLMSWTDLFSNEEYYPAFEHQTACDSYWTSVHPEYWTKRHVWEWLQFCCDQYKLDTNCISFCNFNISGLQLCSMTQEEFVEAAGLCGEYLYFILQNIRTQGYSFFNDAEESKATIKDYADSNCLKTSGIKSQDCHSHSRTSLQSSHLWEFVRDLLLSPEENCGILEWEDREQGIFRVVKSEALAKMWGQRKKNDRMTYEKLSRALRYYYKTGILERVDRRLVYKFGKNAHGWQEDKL
How it was run: as §1

Chain of HSF1 (Q00613 whole entry): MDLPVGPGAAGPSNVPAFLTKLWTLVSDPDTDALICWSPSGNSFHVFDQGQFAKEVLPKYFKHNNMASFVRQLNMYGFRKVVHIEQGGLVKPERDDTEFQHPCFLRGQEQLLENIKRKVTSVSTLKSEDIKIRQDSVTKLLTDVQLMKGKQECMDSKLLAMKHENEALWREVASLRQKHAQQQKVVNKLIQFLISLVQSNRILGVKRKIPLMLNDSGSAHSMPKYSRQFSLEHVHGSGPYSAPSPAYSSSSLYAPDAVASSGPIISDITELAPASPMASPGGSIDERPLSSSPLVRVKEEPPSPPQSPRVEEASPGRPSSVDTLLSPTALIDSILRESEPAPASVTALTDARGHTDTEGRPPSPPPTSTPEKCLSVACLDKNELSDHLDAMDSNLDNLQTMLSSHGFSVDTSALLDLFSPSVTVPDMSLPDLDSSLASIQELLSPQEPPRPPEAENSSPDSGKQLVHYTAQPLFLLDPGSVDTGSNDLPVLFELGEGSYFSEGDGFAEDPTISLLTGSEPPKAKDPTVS
Chain of ETV6 (P41212 whole entry): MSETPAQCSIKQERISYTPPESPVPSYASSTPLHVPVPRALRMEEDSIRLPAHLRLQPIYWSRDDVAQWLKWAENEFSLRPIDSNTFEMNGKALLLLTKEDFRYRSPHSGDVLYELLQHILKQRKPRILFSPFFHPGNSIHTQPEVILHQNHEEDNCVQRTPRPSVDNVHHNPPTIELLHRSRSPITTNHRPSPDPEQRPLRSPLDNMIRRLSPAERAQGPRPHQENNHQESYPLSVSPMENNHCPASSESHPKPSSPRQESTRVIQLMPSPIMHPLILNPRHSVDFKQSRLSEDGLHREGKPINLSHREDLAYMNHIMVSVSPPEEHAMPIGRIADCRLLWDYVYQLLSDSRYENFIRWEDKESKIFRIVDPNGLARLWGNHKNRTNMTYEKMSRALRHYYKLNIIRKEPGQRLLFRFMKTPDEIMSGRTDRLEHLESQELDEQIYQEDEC
Chain of ETV1 (P50549 whole entry): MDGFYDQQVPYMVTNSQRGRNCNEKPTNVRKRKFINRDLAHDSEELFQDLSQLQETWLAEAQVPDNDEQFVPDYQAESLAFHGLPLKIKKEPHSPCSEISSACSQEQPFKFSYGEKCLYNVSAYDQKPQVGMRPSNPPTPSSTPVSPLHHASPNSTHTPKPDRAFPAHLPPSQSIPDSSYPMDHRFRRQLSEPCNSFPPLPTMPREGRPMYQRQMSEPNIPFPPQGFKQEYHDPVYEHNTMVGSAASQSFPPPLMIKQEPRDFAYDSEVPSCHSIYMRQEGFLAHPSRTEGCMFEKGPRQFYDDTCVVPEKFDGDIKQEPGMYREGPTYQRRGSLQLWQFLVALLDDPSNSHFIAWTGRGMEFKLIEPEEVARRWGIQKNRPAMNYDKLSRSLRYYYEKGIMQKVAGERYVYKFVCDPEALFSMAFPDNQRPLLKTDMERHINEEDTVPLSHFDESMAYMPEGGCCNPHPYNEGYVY
Chain of CRX (O43186 whole entry): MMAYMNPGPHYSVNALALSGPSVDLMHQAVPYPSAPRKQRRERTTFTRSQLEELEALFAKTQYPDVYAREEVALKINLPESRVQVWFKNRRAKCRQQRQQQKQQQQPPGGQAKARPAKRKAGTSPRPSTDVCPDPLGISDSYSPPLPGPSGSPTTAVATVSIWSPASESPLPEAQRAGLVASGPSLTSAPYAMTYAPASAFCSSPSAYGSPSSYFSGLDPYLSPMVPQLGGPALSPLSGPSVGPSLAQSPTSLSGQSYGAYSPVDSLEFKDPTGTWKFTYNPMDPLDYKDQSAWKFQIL
Chain of ETV5 (P41161 whole entry): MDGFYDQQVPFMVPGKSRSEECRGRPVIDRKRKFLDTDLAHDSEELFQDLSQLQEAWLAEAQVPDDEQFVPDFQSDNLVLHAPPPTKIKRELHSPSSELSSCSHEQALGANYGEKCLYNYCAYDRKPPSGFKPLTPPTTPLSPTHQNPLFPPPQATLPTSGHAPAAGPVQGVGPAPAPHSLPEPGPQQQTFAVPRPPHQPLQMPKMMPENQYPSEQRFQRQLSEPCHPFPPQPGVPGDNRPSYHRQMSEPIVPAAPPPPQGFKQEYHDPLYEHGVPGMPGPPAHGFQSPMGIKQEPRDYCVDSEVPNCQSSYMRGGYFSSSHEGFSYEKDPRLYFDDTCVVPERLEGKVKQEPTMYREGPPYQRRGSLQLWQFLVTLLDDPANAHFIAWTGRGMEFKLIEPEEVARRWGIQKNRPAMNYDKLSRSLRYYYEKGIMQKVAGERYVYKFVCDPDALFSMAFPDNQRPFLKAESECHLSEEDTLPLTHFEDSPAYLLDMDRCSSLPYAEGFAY
Chain of ELF4 (Q99607 whole entry): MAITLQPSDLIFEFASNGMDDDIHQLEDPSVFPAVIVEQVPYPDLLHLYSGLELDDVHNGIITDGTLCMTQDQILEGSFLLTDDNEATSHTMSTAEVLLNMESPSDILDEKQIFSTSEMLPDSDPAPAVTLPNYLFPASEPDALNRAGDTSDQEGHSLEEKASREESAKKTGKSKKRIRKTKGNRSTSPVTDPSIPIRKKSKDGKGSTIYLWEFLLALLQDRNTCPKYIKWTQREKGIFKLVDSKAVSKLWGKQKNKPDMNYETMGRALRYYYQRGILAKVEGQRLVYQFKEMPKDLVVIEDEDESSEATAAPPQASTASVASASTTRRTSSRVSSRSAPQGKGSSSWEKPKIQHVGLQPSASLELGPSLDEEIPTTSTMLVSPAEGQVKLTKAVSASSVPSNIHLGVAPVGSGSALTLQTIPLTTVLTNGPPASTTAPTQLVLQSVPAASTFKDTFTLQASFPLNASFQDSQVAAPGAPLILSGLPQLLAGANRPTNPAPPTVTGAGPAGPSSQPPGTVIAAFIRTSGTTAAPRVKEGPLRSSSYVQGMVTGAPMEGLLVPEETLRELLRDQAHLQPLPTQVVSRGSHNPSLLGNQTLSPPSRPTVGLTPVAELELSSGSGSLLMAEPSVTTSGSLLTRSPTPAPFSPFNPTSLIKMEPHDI

Sequence | binding signal (FEV) | binding signal (ETV5) | binding signal (HSF1) | binding signal (ELF4) | binding signal (ELK4) | binding signal (ETV2) | binding signal (ELF3) | binding signal (CRX) | binding signal (ETV1) | binding signal (ERF) | binding signal (ETV3L) | binding signal (ETS2) | binding signal (SPDEF) | binding signal (ETV7) | binding signal (ETV3) | binding signal (ETV6) | binding signal (ELF5)
TTACGC | 1.1 fold enrichment (6-mer frequency, TF over GST control) | 1.19 fold enrichment (6-mer frequency, TF over GST control) | 1.39 fold enrichment (6-mer frequency, TF over GST control) | 1.19 fold enrichment (6-mer frequency, TF over GST control) | 1.04 fold enrichment (6-mer frequency, TF over GST control) | 1.16 fold enrichment (6-mer frequency, TF over GST control) | 1.01 fold enrichment (6-mer frequency, TF over GST control) | 1.81 fold enrichment (6-mer frequency, TF over GST control) | 1.13 fold enrichment (6-mer frequency, TF over GST control) | 1.15 fold enrichment (6-mer frequency, TF over GST control) | 1.05 fold enrichment (6-mer frequency, TF over GST control) | 1.1 fold enrichment (6-mer frequency, TF over GST control) | 1.08 fold enrichment (6-mer frequency, TF over GST control) | 1.02 fold enrichment (6-mer frequency, TF over GST control) | 1.16 fold enrichment (6-mer frequency, TF over GST control) | 1.11 fold enrichment (6-mer frequency, TF over GST control) | –
CAAAGC | 1.14 fold enrichment (6-mer frequency, TF over GST control) | 1.05 fold enrichment (6-mer frequency, TF over GST control) | 1.04 fold enrichment (6-mer frequency, TF over GST control) | 1.05 fold enrichment (6-mer frequency, TF over GST control) | 1.24 fold enrichment (6-mer frequency, TF over GST control) | 1.09 fold enrichment (6-mer frequency, TF over GST control) | 1.03 fold enrichment (6-mer frequency, TF over GST control) | 1.3 fold enrichment (6-mer frequency, TF over GST control) | 1.08 fold enrichment (6-mer frequency, TF over GST control) | 1.13 fold enrichment (6-mer frequency, TF over GST control) | 1.07 fold enrichment (6-mer frequency, TF over GST control) | 1 fold enrichment (6-mer frequency, TF over GST control) | 1.06 fold enrichment (6-mer frequency, TF over GST control) | – | 1.08 fold enrichment (6-mer frequency, TF over GST control) | 1.08 fold enrichment (6-mer frequency, TF over GST control) | 1.01 fold enrichment (6-mer frequency, TF over GST control)
